Assay results taken from PubChem BioAssay (NCATS).
Records with an inconclusive call do not appear. Active and inactive are the calls of the source. The call rests on the fitted dose curve; in most records, active means well fitted inhibition curve with a large enough effect; inconclusive means small, poorly fitted or top-dose-only effect; inactive means no such curve, though single readings can be large or run the other way.

target: Muscarinic acetylcholine receptor M1 (Rattus norvegicus) (UniProt P08482); test: qHTS Assay for Antagonists of Acetylcholine Muscarinic M1 Receptor: Measurement of IP-One Response (AID 944); details: CHO-M1 cells, IP-One HTRF, antagonist mode; series mostly up to 46.1 µM; activity change, negative = inhibition: at the top concentration; further: nearly all actives have a fitted effect of over 75% in size
Sequence (P08482 whole entry, looked up): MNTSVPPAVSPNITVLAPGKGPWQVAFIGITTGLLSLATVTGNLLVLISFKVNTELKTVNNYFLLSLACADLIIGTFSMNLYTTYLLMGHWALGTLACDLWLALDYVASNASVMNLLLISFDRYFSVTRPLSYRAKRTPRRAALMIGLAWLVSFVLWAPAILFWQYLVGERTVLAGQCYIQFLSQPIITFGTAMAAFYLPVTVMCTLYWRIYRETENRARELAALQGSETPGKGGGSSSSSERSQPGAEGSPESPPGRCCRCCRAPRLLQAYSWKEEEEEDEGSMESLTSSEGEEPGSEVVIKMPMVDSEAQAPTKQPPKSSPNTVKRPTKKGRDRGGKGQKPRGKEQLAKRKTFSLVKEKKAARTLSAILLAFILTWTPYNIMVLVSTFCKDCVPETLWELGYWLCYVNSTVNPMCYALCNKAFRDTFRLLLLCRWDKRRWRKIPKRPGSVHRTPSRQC
From the text: NIH Molecular Libraries Screening Centers Network [MLSCN]
NIH Chemical Genomics Center [NCGC]
Acetylcholine muscarinic M1 receptor is a G-protein coupled receptor (GPCR) coupling to the Gq G protein. It is mainly expressed in brain and functionally related to the learning and memory processes. The agonists of this receptor have the potential for the treatment of Alzheimer's disease and cognitive impairments associated with Schizophrenia.
Upon an activation of the M1 receptor, phosholipase C (PLC) is activated to produce inositol 1,4,5-trisphosphate (IP3) and diacyl glycerol (DAG). The IP3 is very rapidly hydrolyzed to IP2, IP1 and then inositol by a series of enzymes and Ca2+ is quickly pumped back into ER by the calcium pump on the ER membrane, which effectively switches off the IP3 and Ca2+ signaling. For compound screen, the changes in intracellular free Ca2+ concentration can be measured by the fluorescence calcium dye such as Fura-2, Fluo-3 and Fluo-4 with a fluorescence kinetic plate reader. IP1 or total IPs including IP1, IP2 and IP3 are usually measured as an alternative method for assessing the function of Gq-coupled GPCRs. We have applied a time-resolved fluorescence based (TR-FRET) IP1 assay in which an IP1 specific antibody is used to detect the labeled IP1 tracer. When the cell lysate contains the elevated IP1, the TR-FRET between the labeled antibody and IP1 tracer is disrupted resulting in a reduction in the total signal. Since the TR-FRET is used, a homogenous assay with out cell wash and medium change is possible which also can be miniaturized into the high density format for HTS.
We have obtained a M1-CHO cell line transfected with rat acetylcholine M1 receptor and optimized this IP-One assay with this cell line for compound screening as a counter-screen assay for other Gq-coupled GPCRs.
NCGC Assay Protocol Summary:
The CHO-M1 (CHO-M1) cell line transfected with the rat acetylcholine muscarinic M1 receptor was obtained from American Type Culture Collection (ATCC). The cells were maintained in call culture flasks with F12 Kaighn's media (Invitrogen) supplemented with 10 % FBS, 100 units/ml penicillin, 100 ug/ml streptomycin and 250 ug/ml geneticin (Invitrogen) at 37C, 5 % CO2 in a humidified atmosphere. At 90-95 % confluence, the cells were then detached in 15 ml 0.25 % trypsin by 3 minutes incubation at 37C and centrifuged at 1000 RPM to remove the trypsin solution. The resulting cell pellet was resuspended in the cell freezing media containing 10 % DMSO (Invitrogen) at a density of 4 x 10^7 cells/ml. The aliquots of cells at 0.5 - 1 ml per vial were frozen down slowly at 1 degree C/min using a Cryo 1 degree C freezing container in the presence of isopropanol (Nalgene Nunc, Rochster, NY) overnight in a -80C freezer. The frozen cells were then transferred to liquid nitrogen for the storage up to one year.
The resuspended frozen cells were plated at 3 ul/well with 2000 cells in the black, tissue culture treated, clear bottom 1536-well plates. The cells were cultured at 37C, 5 % CO2 for overnight to allow the cells recovering from the frozen state. 20 nl/well of compound in DMSO solution was added to the assay plate and incubated for 10 min. Carbachol was prepared in stimulation buffer (10mM Hepes, 1mM CaCl2, 0.5 mM MgCl2, 4.2 mM KCl, 146 mM NaCl, 5.5 mM glucose 50mM LiCl 50mM pH7.4) which was added to the assay plate at 1 ul/well. After an incubation with carbachol at 37C, 5 % CO2 for 30 min, all the wells in the assay plate were added with 1 ul/well of d2 conjugated IP1 (d2-IP1) and 1 ul/well of Eu+ cryptate conjugated anti-IP1 antibody (Eu+-Ab), both from the IP-One kit (Cisbio USA., Inc.). After 10 min incubation at the room temperature, the assay plates were measured in the HTRF detection mode in ViewLux plate reader (Ex=337 nm. Em(1)=620 and Em(2)=665 nm)
1536-well assay protocol:
(1) 4 ul/well containing 2000 M1-CHO cells in 1536 tissue culture treated white plate
(3) Add 23 nl compound diluted in DMSO
[…]
Potency means the concentration at half of the fitted maximal effect.

Activity change, negative = inhibition, inactive:
OC[C@H]1O[C@@H](n2cnc3c(NCCc4ccccc4)ncnc32)[C@H](O)[C@H]1O -34.5%
CCCNC[C@H](O)COc1ccccc1C(=O)CCc1ccccc1 -40.9%
COC(=O)c1c(-c2cc(OC)c(OC)c(OC)c2)c2ccc(OCc3ccccn3)cc2c(=O)n1-c1ccc(N)cc1 -30.4%
NC(=NCCC[C@H](N)C(=O)O)NO -25.1%
CCn1c(=O)c2[nH]c(-c3ccccc3)nc2n(CC)c1=O -26.8%
CCCC(=O)NCCc1c2n(c3ccc(OC)cc13)Cc1ccccc1-2 -11.5%
N=C1Sc2ccccc2C2=NCCCN12 -47.3%
COc1ccc2c(c1)c(CC(=O)O)c(C)n2Cc1ccc(F)cc1 -27.7%
NCCC(=O)NCCc1cnc[nH]1 -23.5%
CC(C)CN(C)c1nc(N)c(C(=O)N=C(N)N)nc1Cl -44.9%
NCCNC(=O)c1ccc(Cl)cc1 -24.8%

Potency, active:
NCCCCNS(=O)(=O)c1cccc2c(Cl)cccc12 17.8 µM
